Results: publication PMC7862700, “An all-to-all approach to the identification of sequence-specific readers for epigenetic DNA modifications on cytosine”

What was measured:
Test in all cases: DAPPL (digital affinity profiling via proximity ligation, sequencing); 10 mM Tris-HCl pH 7.5, 50 mM NaCl, 1 mM DTT, 4% glycerol, room temperature, 30 min; GST-TFs on glutathione beads, 16-mer random dsDNA library, 0.1% formaldehyde crosslink after washing; high values mean tight binding
Details in all cases: protein: recombinant; tags: N-terminal GST; dsDNA, one strand shown
SPIC = target: T1, SPIC (Homo sapiens, UniProt Q8N5J4 1-248)
T1 sequence: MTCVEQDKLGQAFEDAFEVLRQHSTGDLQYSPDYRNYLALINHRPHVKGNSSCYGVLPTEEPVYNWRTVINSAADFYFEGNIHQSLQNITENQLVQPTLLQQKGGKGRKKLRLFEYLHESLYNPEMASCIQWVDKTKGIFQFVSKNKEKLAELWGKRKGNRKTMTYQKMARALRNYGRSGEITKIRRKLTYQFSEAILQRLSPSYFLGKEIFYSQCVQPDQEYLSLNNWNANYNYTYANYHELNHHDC
In short: (§1)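 Binding signal is given per hexamer as its read frequency for a factor divided by its frequency in the tag-only sample. GST-fused human transcription factors were expressed in yeast, captured on glutathione beads, barcoded with DNA and pooled with that sample, then incubated with 200 nmole of a 16-mer random double-stranded DNA library in Tris/NaCl/DTT/glycerol buffer for 30 min at room temperature. The pools were then washed, crosslinked, proximity-ligated, amplified by PCR and sequenced on an Illumina NextSeq500.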

SPDEF = target: T2, SPDEF (Homo sapiens, UniProt O95238 1-335)
T2 sequence: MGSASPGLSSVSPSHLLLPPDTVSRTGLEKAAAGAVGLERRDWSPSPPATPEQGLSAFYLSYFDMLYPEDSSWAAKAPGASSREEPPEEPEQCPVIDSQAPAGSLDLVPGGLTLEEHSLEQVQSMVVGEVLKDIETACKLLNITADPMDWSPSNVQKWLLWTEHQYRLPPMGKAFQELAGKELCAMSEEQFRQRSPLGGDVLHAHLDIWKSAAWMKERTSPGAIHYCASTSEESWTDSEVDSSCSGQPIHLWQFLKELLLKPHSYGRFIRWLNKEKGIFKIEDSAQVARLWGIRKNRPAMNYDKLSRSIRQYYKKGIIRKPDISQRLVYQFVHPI
In short: as §1

ELF5 = target: T3, ELF5 (Homo sapiens, UniProt Q9UKW6-2 1-255)
T3 sequence: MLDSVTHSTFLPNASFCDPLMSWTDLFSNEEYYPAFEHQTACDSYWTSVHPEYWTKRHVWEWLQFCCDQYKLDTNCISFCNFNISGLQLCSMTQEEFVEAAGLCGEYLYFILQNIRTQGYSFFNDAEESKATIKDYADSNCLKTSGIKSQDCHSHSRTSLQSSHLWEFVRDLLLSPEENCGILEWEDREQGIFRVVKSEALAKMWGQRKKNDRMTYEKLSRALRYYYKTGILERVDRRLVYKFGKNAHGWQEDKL
In short: as §1

ELK4 = target: T4, ELK4 (Homo sapiens, UniProt P28324-2 1-405)
T4 sequence: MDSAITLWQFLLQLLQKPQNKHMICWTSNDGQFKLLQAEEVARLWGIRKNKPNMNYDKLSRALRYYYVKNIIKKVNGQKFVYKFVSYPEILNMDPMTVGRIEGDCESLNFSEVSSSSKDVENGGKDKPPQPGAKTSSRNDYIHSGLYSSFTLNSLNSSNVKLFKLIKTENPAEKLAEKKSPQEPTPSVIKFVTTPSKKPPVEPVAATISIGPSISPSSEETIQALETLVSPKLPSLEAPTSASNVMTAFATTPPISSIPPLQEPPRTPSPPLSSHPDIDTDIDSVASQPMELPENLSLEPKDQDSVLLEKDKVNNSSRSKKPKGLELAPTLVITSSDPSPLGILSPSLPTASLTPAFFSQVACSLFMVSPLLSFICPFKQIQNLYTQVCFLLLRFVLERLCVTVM
In short: as §1

FEV = target: T5, FEV (Homo sapiens, UniProt Q99581 1-238)
T5 sequence: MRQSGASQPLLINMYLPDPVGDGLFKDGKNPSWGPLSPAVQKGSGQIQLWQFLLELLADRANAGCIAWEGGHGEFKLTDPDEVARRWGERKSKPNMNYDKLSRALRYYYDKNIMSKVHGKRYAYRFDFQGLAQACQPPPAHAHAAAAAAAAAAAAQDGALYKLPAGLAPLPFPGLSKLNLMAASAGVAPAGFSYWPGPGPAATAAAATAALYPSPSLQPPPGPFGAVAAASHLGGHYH
In short: as §1

CRX = CRX (Homo sapiens, UniProt O43186 1-299)
CRX, sequence (O43186 whole entry): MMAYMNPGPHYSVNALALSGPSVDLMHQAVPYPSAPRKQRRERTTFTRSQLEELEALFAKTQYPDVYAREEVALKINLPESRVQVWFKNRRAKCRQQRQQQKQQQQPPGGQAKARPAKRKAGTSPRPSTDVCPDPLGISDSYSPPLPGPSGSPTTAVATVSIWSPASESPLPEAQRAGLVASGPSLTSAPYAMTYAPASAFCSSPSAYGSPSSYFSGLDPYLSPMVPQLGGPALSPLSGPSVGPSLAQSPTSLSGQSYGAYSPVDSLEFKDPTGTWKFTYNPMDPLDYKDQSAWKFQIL
In short: as §1

ATGGCG
binding signal (SPIC): 1.16 fold enrichment (6-mer frequency, TF over GST control) | binding signal (SPDEF): 1.02 fold enrichment (6-mer frequency, TF over GST control) | binding signal (ELF5): 1.01 fold enrichment (6-mer frequency, TF over GST control)

TGGGTA
binding signal (SPIC): 1.03 fold enrichment (6-mer frequency, TF over GST control) | binding signal (ELK4): 1.02 fold enrichment (6-mer frequency, TF over GST control)

ACGACC
binding signal (FEV): 1.22 fold enrichment (6-mer frequency, TF over GST control) | binding signal (ELK4): 1.14 fold enrichment (6-mer frequency, TF over GST control) | binding signal (SPDEF): 1.2 fold enrichment (6-mer frequency, TF over GST control) | binding signal (ELF5): 1.17 fold enrichment (6-mer frequency, TF over GST control)

GGTTAT
binding signal (SPIC): 1.05 fold enrichment (6-mer frequency, TF over GST control) | binding signal (CRX): 1.04 fold enrichment (6-mer frequency, TF over GST control) | binding signal (SPDEF): 1.05 fold enrichment (6-mer frequency, TF over GST control) | binding signal (ELF5): 1.1 fold enrichment (6-mer frequency, TF over GST control)

TTGGCG
binding signal (SPIC): 1.09 fold enrichment (6-mer frequency, TF over GST control)

ACTAGG
binding signal (FEV): 1.02 fold enrichment (6-mer frequency, TF over GST control) | binding signal (SPIC): 1.21 fold enrichment (6-mer frequency, TF over GST control) | binding signal (ELK4): 1.03 fold enrichment (6-mer frequency, TF over GST control) | binding signal (SPDEF): 1.1 fold enrichment (6-mer frequency, TF over GST control) | binding signal (ELF5): 1 fold enrichment (6-mer frequency, TF over GST control)

ACCGCA
binding signal (FEV): 1.17 fold enrichment (6-mer frequency, TF over GST control) | binding signal (ELK4): 1.05 fold enrichment (6-mer frequency, TF over GST control) | binding signal (CRX): 1.01 fold enrichment (6-mer frequency, TF over GST control) | binding signal (SPDEF): 1.13 fold enrichment (6-mer frequency, TF over GST control) | binding signal (ELF5): 1.1 fold enrichment (6-mer frequency, TF over GST control)

AGTGTA
binding signal (FEV): 1.01 fold enrichment (6-mer frequency, TF over GST control) | binding signal (SPIC): 1.19 fold enrichment (6-mer frequency, TF over GST control)

TCATAC
binding signal (FEV): 1.07 fold enrichment (6-mer frequency, TF over GST control) | binding signal (ELK4): 1.07 fold enrichment (6-mer frequency, TF over GST control) | binding signal (CRX): 1.02 fold enrichment (6-mer frequency, TF over GST control) | binding signal (SPDEF): 1.05 fold enrichment (6-mer frequency, TF over GST control) | binding signal (ELF5): 1.09 fold enrichment (6-mer frequency, TF over GST control)

GCTTGT
binding signal (FEV): 1.02 fold enrichment (6-mer frequency, TF over GST control) | binding signal (SPIC): 1.26 fold enrichment (6-mer frequency, TF over GST control) | binding signal (ELF5): 1.05 fold enrichment (6-mer frequency, TF over GST control)

CCCCCC
binding signal (FEV): 1.03 fold enrichment (6-mer frequency, TF over GST control) | binding signal (ELK4): 1.23 fold enrichment (6-mer frequency, TF over GST control) | binding signal (SPDEF): 1.08 fold enrichment (6-mer frequency, TF over GST control) | binding signal (ELF5): 1.09 fold enrichment (6-mer frequency, TF over GST control)

TGCCGG
binding signal (FEV): 1.26 fold enrichment (6-mer frequency, TF over GST control) | binding signal (SPIC): 1.09 fold enrichment (6-mer frequency, TF over GST control) | binding signal (SPDEF): 1.21 fold enrichment (6-mer frequency, TF over GST control) | binding signal (ELF5): 1.09 fold enrichment (6-mer frequency, TF over GST control)

GTAGTT
binding signal (SPIC): 1.05 fold enrichment (6-mer frequency, TF over GST control) | binding signal (ELK4): 1.1 fold enrichment (6-mer frequency, TF over GST control) | binding signal (SPDEF): 1.05 fold enrichment (6-mer frequency, TF over GST control) | binding signal (ELF5): 1.07 fold enrichment (6-mer frequency, TF over GST control)

AGTGGT
binding signal (FEV): 1.02 fold enrichment (6-mer frequency, TF over GST control) | binding signal (SPIC): 1.22 fold enrichment (6-mer frequency, TF over GST control) | binding signal (ELK4): 1.1 fold enrichment (6-mer frequency, TF over GST control) | binding signal (ELF5): 1.14 fold enrichment (6-mer frequency, TF over GST control)

GTCCGC
binding signal (FEV): 1.04 fold enrichment (6-mer frequency, TF over GST control) | binding signal (SPIC): 1.21 fold enrichment (6-mer frequency, TF over GST control) | binding signal (ELK4): 1.09 fold enrichment (6-mer frequency, TF over GST control) | binding signal (SPDEF): 1.07 fold enrichment (6-mer frequency, TF over GST control) | binding signal (ELF5): 1.07 fold enrichment (6-mer frequency, TF over GST control)

TACCCC
binding signal (FEV): 1.07 fold enrichment (6-mer frequency, TF over GST control) | binding signal (ELK4): 1.19 fold enrichment (6-mer frequency, TF over GST control) | binding signal (CRX): 1.03 fold enrichment (6-mer frequency, TF over GST control) | binding signal (SPDEF): 1.02 fold enrichment (6-mer frequency, TF over GST control) | binding signal (ELF5): 1.12 fold enrichment (6-mer frequency, TF over GST control)

GCTATC
binding signal (FEV): 1.08 fold enrichment (6-mer frequency, TF over GST control) | binding signal (ELK4): 1.13 fold enrichment (6-mer frequency, TF over GST control) | binding signal (SPDEF): 1.11 fold enrichment (6-mer frequency, TF over GST control) | binding signal (ELF5): 1.04 fold enrichment (6-mer frequency, TF over GST control)

ACATAG
binding signal (SPIC): 1.02 fold enrichment (6-mer frequency, TF over GST control) | binding signal (SPDEF): 1 fold enrichment (6-mer frequency, TF over GST control) | binding signal (ELF5): 1.02 fold enrichment (6-mer frequency, TF over GST control)

GTTATA
binding signal (SPIC): 1.15 fold enrichment (6-mer frequency, TF over GST control) | binding signal (CRX): 1.08 fold enrichment (6-mer frequency, TF over GST control) | binding signal (SPDEF): 1.03 fold enrichment (6-mer frequency, TF over GST control)

ATAGCG
binding signal (SPIC): 1.03 fold enrichment (6-mer frequency, TF over GST control)

ATGCAG
binding signal (FEV): 1.11 fold enrichment (6-mer frequency, TF over GST control) | binding signal (ELK4): 1.15 fold enrichment (6-mer frequency, TF over GST control) | binding signal (SPDEF): 1.05 fold enrichment (6-mer frequency, TF over GST control) | binding signal (ELF5): 1.06 fold enrichment (6-mer frequency, TF over GST control)

GTTGAC
binding signal (FEV): 1.18 fold enrichment (6-mer frequency, TF over GST control) | binding signal (ELK4): 1.25 fold enrichment (6-mer frequency, TF over GST control) | binding signal (SPDEF): 1.07 fold enrichment (6-mer frequency, TF over GST control) | binding signal (ELF5): 1.07 fold enrichment (6-mer frequency, TF over GST control)

GTAGCT
binding signal (ELK4): 1.17 fold enrichment (6-mer frequency, TF over GST control) | binding signal (CRX): 1.02 fold enrichment (6-mer frequency, TF over GST control) | binding signal (ELF5): 1.07 fold enrichment (6-mer frequency, TF over GST control)

ACACGC
binding signal (FEV): 1.09 fold enrichment (6-mer frequency, TF over GST control) | binding signal (ELK4): 1.26 fold enrichment (6-mer frequency, TF over GST control) | binding signal (SPDEF): 1.08 fold enrichment (6-mer frequency, TF over GST control) | binding signal (ELF5): 1.02 fold enrichment (6-mer frequency, TF over GST control)

CGTAGC
binding signal (ELK4): 1.23 fold enrichment (6-mer frequency, TF over GST control) | binding signal (ELF5): 1.05 fold enrichment (6-mer frequency, TF over GST control)

TGTAAC
binding signal (FEV): 1.23 fold enrichment (6-mer frequency, TF over GST control) | binding signal (ELK4): 1.37 fold enrichment (6-mer frequency, TF over GST control) | binding signal (SPDEF): 1.23 fold enrichment (6-mer frequency, TF over GST control) | binding signal (ELF5): 1.21 fold enrichment (6-mer frequency, TF over GST control)

CGATGC
binding signal (FEV): 1.07 fold enrichment (6-mer frequency, TF over GST control) | binding signal (ELK4): 1.07 fold enrichment (6-mer frequency, TF over GST control) | binding signal (SPDEF): 1.07 fold enrichment (6-mer frequency, TF over GST control)

TTGTCA
binding signal (FEV): 1.06 fold enrichment (6-mer frequency, TF over GST control) | binding signal (ELK4): 1.21 fold enrichment (6-mer frequency, TF over GST control) | binding signal (SPDEF): 1.06 fold enrichment (6-mer frequency, TF over GST control) | binding signal (ELF5): 1.05 fold enrichment (6-mer frequency, TF over GST control)

TGCCCA
binding signal (FEV): 1.21 fold enrichment (6-mer frequency, TF over GST control) | binding signal (ELK4): 1.25 fold enrichment (6-mer frequency, TF over GST control) | binding signal (SPDEF): 1.12 fold enrichment (6-mer frequency, TF over GST control) | binding signal (ELF5): 1.01 fold enrichment (6-mer frequency, TF over GST control)
